Here are results for 70 molecules from the antibiotic and cytotoxicity screens of Wong et al. (2023).

Each structure is given as a SMILES string. Hit rate of the full screen: of about 39,000 compounds, about 3,300 (8.5%) were called active. The sample as a whole holds a higher share of actives than the screen did.

The test system of this experiment is HepG2. As to the kind of experiment: cytotoxicity call (relative viability < 0.9). As to conditions: 10 µM.
As for `Cc1ccc(S(=O)(=O)Nc2ccc3c(c2)C(=O)N([C@@H](C)CO)C[C@@H](C)[C@H](CN(C)Cc2ccc(-c4ccccc4)cc2)O3)cc1`, the cytotoxicity call was “inactive”.

Consider `C[C@@H]1CCCCO[C@@H](CN(C)C(=O)Nc2ccc3c(c2)OCO3)[C@@H](C)CN([C@H](C)CO)C(=O)c2cc(NS(=O)(=O)c3ccc(F)cc3)ccc2O1`, for which the cytotoxicity call is “inactive”.

Consider `CO[C@H]1CN(C)C(=O)c2ccc(NC(=O)C3CCOCC3)cc2OC[C@@H](C)N(Cc2cccnc2)C[C@H]1C`, for which the cytotoxicity call was “inactive”.

Take `COc1ccc([Si](C)(C)[C@@H]2[C@@H](CCn3cc([C@H](O)c4ccccc4)nn3)O[C@]3(C(=O)N(Cc4cccc(N5C(=O)c6cccc7cccc5c67)c4)c4ccccc43)[C@H]2C)cc1`: the cytotoxicity call is “inactive”.

As for `C[C@@H]1CN([C@@H](C)CO)S(=O)(=O)c2ccc(C#Cc3ccncc3)cc2O[C@@H]1CN(C)C(=O)C1CCC1`, the cytotoxicity call is “inactive”.

Regarding `COc1ccc(NC(=O)N(C)C[C@@H]2OCCCC[C@@H](C)Oc3ccc(NC(=O)CCC(F)(F)F)cc3C(=O)N([C@H](C)CO)C[C@@H]2C)cc1`, the cytotoxicity call was “inactive”.

`NS(=O)(=O)c1ccccc1`: the cytotoxicity call was “inactive”.

As for `C[C@H](CO)N1C[C@H](C)[C@H](CN(C)Cc2ccc(C(F)(F)F)cc2)Oc2ccc(NC(=O)Cc3cn(C)c4ccccc34)cc2C1=O`, the cytotoxicity call was “inactive”.

For `COCC(=O)Nc1ccc2c(c1)[C@@H]1C[C@@H](CC(=O)N3CCOCC3)O[C@@H](CO)[C@@H]1O2`, the cytotoxicity call was “inactive”.

Consider `NC(=O)c1nnn(Cc2ccccc2)c1N`, for which the cytotoxicity call is “inactive”.

In the case of `CCCCCOc1ccc(-c2ccc(-c3ccc(C(=O)N[C@H]4C[C@@H](O)[C@@H](O)NC(=O)[C@@H]5[C@@H](O)[C@@H](C)CN5C(=O)[C@H]([C@@H](C)O)NC(=O)[C@H]([C@H](O)[C@@H](O)c5ccc(O)cc5)NC(=O)[C@@H]5C[C@@H](O)CN5C(=O)[C@H]([C@@H](C)O)NC4=O)cc3)cc2)cc1`, the cytotoxicity call is “active”.

Take `C[C@@H]1CN([C@H](C)CO)C(=O)c2cc(NS(=O)(=O)c3ccccc3)ccc2O[C@H]1CN(C)Cc1ccc(Oc2ccccc2)cc1`: the cytotoxicity call is “inactive”.

On to `C[C@@H]1CN([C@@H](C)CO)C(=O)c2cc(NC(=O)CCN3CCOCC3)ccc2O[C@H]1CN(C)S(C)(=O)=O`, for which the cytotoxicity call was “inactive”.

With `C[C@@]1(NC(=O)Cc2ccc(S(=O)(=O)N3CCOCC3)s2)CCS(=O)(=O)C1`, the cytotoxicity call is “inactive”.

As for `C[C@@H]1CCCCO[C@@H](CN(C)C(=O)c2ccccc2)[C@H](C)CN([C@H](C)CO)C(=O)c2cc(NC(=O)c3ccccc3)ccc2O1`, the cytotoxicity call is “inactive”.

Consider `C[C@@H]1CCCCO[C@H](CN(C)C(=O)Nc2ccc(C(F)(F)F)cc2)[C@H](C)CN([C@H](C)CO)C(=O)c2cc(NC(=O)CCC(F)(F)F)ccc2O1`, for which the cytotoxicity call was “inactive”.

In the case of `C[C@H](CO)N1C[C@H](C)[C@@H](CN(C)C(=O)NC2CCCCC2)OCCCC[C@H](C)Oc2ccc(NC(=O)NC3CCCCC3)cc2C1=O`, the cytotoxicity call was “inactive”.

Regarding `C[C@@H]1CCCCO[C@@H](CN(C)Cc2ccncc2)[C@@H](C)CN([C@@H](C)CO)C(=O)c2cc(NC(=O)Nc3ccc(F)cc3)ccc2O1`, the cytotoxicity call is “inactive”.

`C[C@H]1CCCCO[C@@H](CN(C)Cc2ccc(C(=O)O)cc2)[C@@H](C)CN([C@@H](C)CO)C(=O)c2cc(NC(=O)Nc3ccc(F)cc3)ccc2O1`: the cytotoxicity call was “inactive”.

Regarding `COc1ccc(S(=O)(=O)Nc2ccc3c(c2)C(=O)N([C@H](C)CO)C[C@@H](C)[C@@H](CN(C)C(=O)Nc2ccccc2)OCCCC[C@@H](C)O3)cc1`, the cytotoxicity call is “inactive”.

For the molecule `CN1CCN(C(=O)C[C@@H]2CC[C@@H]3[C@H](COC[C@H](O)CN3S(=O)(=O)c3cccc(Cl)c3)O2)CC1`, the cytotoxicity call is “inactive”.

With `CN1Cc2c(Cl)cc(Cl)cc2[C@H](c2cccc(S(=O)(=O)NCCOCCOCCNC(=O)NCCCCNC(=O)NCCOCCOCCNS(=O)(=O)c3cccc([C@@H]4CN(C)Cc5c(Cl)cc(Cl)cc54)c3)c2)C1`, the cytotoxicity call was “inactive”.

As for `CC(C)NC(=O)N(C)C[C@H]1OCCCC[C@H](C)Oc2ccc(NC(=O)Nc3cccc4ccccc34)cc2C(=O)N([C@H](C)CO)C[C@@H]1C`, the cytotoxicity call is “inactive”.

Turning to `C[C@@H]1CN([C@H](C)CO)C(=O)c2cc(NC(=O)Nc3ccccc3)ccc2O[C@H]1CN(C)Cc1ccc(Cl)c(Cl)c1`, the cytotoxicity call was “inactive”.

`CN(C)CCCN1c2ccccc2CCc2ccccc21.Cl`: the cytotoxicity call is “active”.

Consider `C[C@H](CO)N1C[C@H](C)[C@H](CN(C)S(=O)(=O)c2cn(C)cn2)Oc2ccc(NS(=O)(=O)c3ccccc3)cc2C1=O`, for which the cytotoxicity call was “inactive”.

As for `Clc1ccc2nncn2n1`, the cytotoxicity call was “inactive”.

`C[C@H]1CCCCO[C@@H](CN(C)S(=O)(=O)c2ccc(Cl)cc2)[C@@H](C)CN([C@@H](C)CO)C(=O)c2cc(NS(=O)(=O)c3ccc(Cl)cc3)ccc2O1`: the cytotoxicity call was “inactive”.

For the molecule `Nc1nc(=O)c2nc(CNc3ccc(C(=O)N[C@@H](CCC(=O)O)C(=O)O)cc3)cnc2[nH]1`, the cytotoxicity call is “inactive”.

Consider `C[C@H](CO)N1C[C@H](C)[C@H](CN(C)C(=O)Nc2ccc3c(c2)OCO3)OCCCC[C@H](C)Oc2ccc(NC(=O)Nc3cccc4ccccc34)cc2C1=O`, for which the cytotoxicity call is “inactive”.

On to `COC1=CC(C)C2CC3OC(=O)CC4C(C)=C(OC)C(=O)C(C2(C)C1=O)C34C` (stereo not given), for which the cytotoxicity call was “inactive”.

On to `C[C@H]1CN([C@@H](C)CO)C(=O)c2cc(C#Cc3cccc(F)c3)cnc2O[C@@H]1CN(C)CC1CCOCC1`, for which the cytotoxicity call was “inactive”.

Regarding `Cc1c(C(=O)Nc2ccc(Oc3ccnc4cc(OCC(C)(C)O)ccc34)c(F)c2)c(=O)n(-c2ccccc2)n1C`, the cytotoxicity call was “inactive”.

Turning to `CC1CCN(S(=O)(=O)c2c[nH]cn2)CC1`, the cytotoxicity call is “inactive”.

Regarding `C[C@@H]1CN([C@@H](C)CO)C(=O)c2cccc(NC(=O)c3nc4ccccc4s3)c2O[C@@H]1CN(C)CC1CCCCC1`, the cytotoxicity call is “active”.

For `C[C@@H]1CN([C@@H](C)CO)S(=O)(=O)c2ccc(C#C[C@@H](C)O)cc2O[C@@H]1CN(C)C(=O)Nc1ccccc1`, the cytotoxicity call was “inactive”.

As for `COc1ccc2c(c(Br)c(C(=O)O)n2CCCOc2cccc3ccccc23)c1-c1ccccc1C`, the cytotoxicity call is “inactive”.

For `COc1cc2c(cc1OC)C1C(=O)c3c(O)cc4c(c3OC1CO2)C=CC(C)(C)O4` (stereo not drawn) [alpha-TOXICAROL (dl) ], the cytotoxicity call was “active”.

For `COc1ccccc1C#Cc1ccc2c(c1)O[C@@H](CN(C)Cc1cncnc1)[C@@H](C)CN([C@@H](C)CO)S2(=O)=O`, the cytotoxicity call was “inactive”.

As for `C[C@@H]1CCCCO[C@@H](CN(C)C(=O)Nc2cccc3ccccc23)[C@H](C)CN([C@@H](C)CO)C(=O)c2cc(NC(=O)Nc3cccc4ccccc34)ccc2O1`, the cytotoxicity call is “active”.

Take `CC(C)N(C[C@H]1O[C@@H](n2cnc3c(N)ncnc32)[C@H](O)[C@@H]1O)[C@H]1C[C@@H](CCc2nc3ccc(C(C)(C)C)cc3[nH]2)C1`: the cytotoxicity call is “active”.

In the case of `CC(C)c1c(O)ccc2c1CCC1C(C)(C)C(=O)CCC21C` (stereo not given), the cytotoxicity call is “inactive”.

Take `Cc1noc(C)c1NC(=O)Nc1ccc2c(c1)C(=O)N([C@H](C)CO)C[C@H](C)[C@H](CN(C)C(=O)C1CCCCC1)OCCCC[C@@H](C)O2`: the cytotoxicity call was “inactive”.

With `CC(C)NC(=O)N(C)C[C@@H]1Oc2ccc(NC(=O)Cn3cnnn3)cc2C(=O)N([C@H](C)CO)C[C@H]1C`, the cytotoxicity call is “inactive”.

Turning to `COc1cc2c(NC3CCN(C)CC3)nc(N3CCCN(C)CC3)nc2cc1OCCOCCN(C)C`, the cytotoxicity call was “inactive”.

As for `C[C@H](CO)N1C[C@H](C)[C@H](CN(C)C(=O)NC2CCCCC2)Oc2ccc(NC(=O)Nc3cccc4ccccc34)cc2CC1=O`, the cytotoxicity call was “inactive”.

Consider `C[C@H]1CN([C@@H](C)CO)C(=O)c2cc(NC(=O)C3CCCCC3)ccc2O[C@H]1CN(C)Cc1ccc(-c2ccccc2)cc1`, for which the cytotoxicity call was “active”.

As to `CN1CC(=O)NC1=O`, the cytotoxicity call was “inactive”.

Regarding `COc1ccc2c3c([nH]c2c1)[C@@H](CO)N(C[C@]13CN(Cc2ccccc2)C1)S(=O)(=O)c1cn(cn1)C`, the cytotoxicity call was “inactive”.

Regarding `O=C(NCc1nc2ccccc2[nH]1)C1=C[C@@H](c2ccc(Br)cc2)C[C@@H](OCc2ccc(CO)cc2)O1`, the cytotoxicity call is “active”.

Regarding `Cc1ccc(S(=O)(=O)N2C[C@@H](O)COC[C@@H]3O[C@@H](CC(=O)N[C@@H]4CCN(Cc5ccccc5)C4)CC[C@H]32)cc1`, the cytotoxicity call was “inactive”.

As for `C[C@H](CO)N1C[C@H](C)[C@@H](CN(C)Cc2ccc(-c3ccccc3)cc2)Oc2ccc(NC(=O)Nc3ccc(F)cc3)cc2CC1=O`, the cytotoxicity call was “active”.

For the molecule `CCS(=O)(=O)Nc1ccc2c(c1)C(=O)N(C)[C@@H]1CC[C@H](CC(=O)N[C@@H]3CCN(Cc4ccccc4)C3)O[C@H]1CO2`, the cytotoxicity call was “inactive”.

With `C[C@H]1CCCCO[C@@H](CN(C)Cc2ccc(C(F)(F)F)cc2)[C@@H](C)CN([C@@H](C)CO)C(=O)c2cc(NC(=O)NC3CCCCC3)ccc2O1`, the cytotoxicity call is “active”.

As to `C[C@@H]1CCCCO[C@@H](CN(C)C(=O)Nc2cccc3ccccc23)[C@H](C)CN([C@@H](C)CO)C(=O)c2cc(NC(=O)NC3CCCCC3)ccc2O1`, the cytotoxicity call is “inactive”.

For `C[C@@H]1CCCCO[C@@H](CN(C)Cc2ccc3c(c2)OCO3)[C@@H](C)CN([C@@H](C)CO)C(=O)c2cc(NC(=O)C3CCCCC3)ccc2O1`, the cytotoxicity call is “inactive”.

For `CS(=O)(=O)N1C[C@@H](O)COC[C@@H]2O[C@H](CC(=O)NCc3ccccc3)CC[C@H]21`, the cytotoxicity call was “inactive”.

Regarding `COc1ccc(CCNC(=O)[C@@]2(Cc3ccccc3I)c3ccccc3C(=O)N(Cc3ccccc3OC)[C@H]2c2ccc(CO)cc2)cc1`, the cytotoxicity call is “inactive”.

As for `CO[C@H]1O[C@H](CO)[C@@H](OC(=O)Nc2ccc3c(c2)OCO3)[C@@H]2OC(=O)[C@H](Cc3cccc(Br)c3)C/C=C/C[C@@H](Cc3cccc(Br)c3)C(=O)O[C@@H]12`, the cytotoxicity call is “inactive”.

`COc1cccc(S(=O)(=O)Nc2ccc3c(c2)[C@@H]2C[C@@H](CC(=O)NCc4ccccc4F)O[C@H](CO)[C@@H]2O3)c1`: the cytotoxicity call was “inactive”.

Consider `C[C@@H]1CCCCO[C@@H](CN(C)CC2CCCCC2)[C@@H](C)CN([C@H](C)CO)C(=O)c2cc(NC(=O)CCCN(C)C)ccc2O1`, for which the cytotoxicity call was “inactive”.

For `O=C(C[C@H]1C=C[C@H](NC(=O)C2CC2)[C@H](CO)O1)NCCCN1CCOCC1`, the cytotoxicity call is “inactive”.

Consider `Cc1cccc(Nc2ccccc2C(=O)O)c1C`, for which the cytotoxicity call was “inactive”.

As to `C[C@H]1CN([C@@H](C)CO)C(=O)c2cc(NC(=O)CCCCCC(=O)Nc3ccccc3N)ccc2O[C@H]1CN(C)Cc1ccc(Oc2ccccc2)cc1`, the cytotoxicity call is “inactive”.

Regarding `COC1=C(N)C(=O)c2nc(-c3nc(C(=O)O)c(C)c(-c4ccc(OC)c(OC)c4O)c3N)ccc2C1=O`, the cytotoxicity call was “active”.

Take `COCC(=O)N(C)C[C@@H]1Oc2cc(C#Cc3ccccc3)ccc2S(=O)(=O)N([C@@H](C)CO)C[C@H]1C`: the cytotoxicity call was “inactive”.

For the molecule `Cn1nc(CN2CCCC2=O)c2c1CNC2`, the cytotoxicity call was “inactive”.

On to `Cc1ccc(S(=O)(=O)Nc2ccc3c(c2)C(=O)N([C@H](C)CO)C[C@H](C)[C@H](CN(C)C(=O)Nc2c(C)noc2C)OCCCC[C@@H](C)O3)cc1`, for which the cytotoxicity call is “inactive”.

As for `C[C@H]1CCCCO[C@H](CN(C)Cc2ccccc2)[C@@H](C)CN([C@@H](C)CO)C(=O)c2cc(NC(=O)NC3CCCCC3)ccc2O1`, the cytotoxicity call was “active”.

For the molecule `Cc1cc(OCc2nnc(SC3CCCC3)n2-c2cccnc2)ccc1-c1ccc(S(C)(=O)=O)cc1`, the cytotoxicity call was “active”.
